# Calls of active or inactive are those of the source. The calls were made as follows: active = hit-call score of the fitted dose curve at least 0.9, where 1 is the maximum; inactive = score below 0.9.
# Assay: ATG_NRF2_ARE_CIS: Attagene CIS-FACTORIAL HepG2 Assay for human Nuclear Factor Erythroid 2 Related Factor 2 (NFR2) response to Antioxidant Response Elements (ARE) (AID 2282992)
# Settings: HepG2 Attagene ARE/NRF2 reporter, transcription factor activity; actives raise or lower the signal
# Method: ATG_CIS is a cell-based, multiplexed-readout assay that uses HepG2, a human liver cell line, with measurements taken at 24 hours after chemical dosing in a 24-well plate.ATG_NRF2_ARE_CIS is one of 52 assay component(s) measured or calculated from the ATG_CIS assay. It is designed to make measurements of mRNA induction, a form of inducible reporter, as detected with fluorescence intensity signals by Reverse transcription polymerase chain reaction (RT-PCR) and Capillary electrophoresis technology.Data from the assay component ATG_NRF2_ARE_CIS was analyzed into 1 assay endpoint. This assay endpoint, ATG_NRF2_ARE_CIS, was analyzed with bidirectional fitting relative to DMSO as the negative control and baseline of activity. Using a type of inducible reporter, measures of mRNA for gain or loss-of-signal activity can be used to understand the reporter gene at the transcription factor-level as they relate to the gene NFE2L2. Furthermore, this assay endpoint can be referred to as a primary readout, because this assay has produced multiple assay endpoints where this one serves a reporter gene function. To generalize the intended target to other relatable targets, this assay endpoint is annotated to the dna binding intended target family, where the subfamily is basic leucine zipper.
# Human liver HepG2 cells are transiently transfected with multiple reporter transcription units (MRTUs) in 6-well plates using FuGene 6 reagent (Roche; 3 ml FuGene/1 mg DNA). The MRTU constructs are regulated by a cis-regulating element (promoter). […] A major difference between the CIS and TRANS system is that in CIS activities of endogenous TFs are measured, whereas the TRANS assay evaluates changes in activities of exogenous, chimeric NR-Gal4 proteins. […] At the end of 24 hour incubation, total RNA was isolated using TriZol reagent (Invitrogen). The isolated RNA is then reverse-transcribed using oligo(dT) primer and Mo-MLV reverse transcriptase (Invitrogen) with DNAse I (Ambion) treatment for 30 min. The one-tenth of the produced cDNA was amplified by PCR using Taq DNA polymerase (Invitrogen) and two reporter sequence-specific primers. The PCR products were fluorescently labeled by primer extension with 6-arboxyfluorescein (6-FAM) 5'-labeled reporter sequence-specific primer (2 min at 95 C, 20 s at 68 C and 10 min at 72 C) and these products were digested with 5U of HpaI (New England Biolabs) for 2h at 37 C. The fragments were purified using Qiaquick PCR columns (Qiagen), analyzed on an ABI 3130xL genetic analyzer (Applied Biosystems) with peak positions identified by using a set of X-rhodamine (ROX)-labeled MapMarker1000 molecular weight standards (BioVentures). The raw capillary electrophoresis data was processed using Attagraph software (Attagene).
Structure (SMILES),outcome,AC50
NC(=O)NC1NC(=O)NC1=O (stereo not given),inactive,
CCCCC(CC)COC(=O)/C=C\C(=O)OCC(CC)CCCC (stereo not given),,9.08 µM (active)
C=O,inactive,
O=C(O)C[C@H](O)C[C@H](O)/C=C/c1c(C2CC2)nc2ccccc2c1-c1ccc(F)cc1,inactive,
CC(C)(C)c1n[nH]c(=S)n(N)c1=O,inactive,
CCCC1CCC(=O)O1 (stereo not given),inactive,
c1ccc(CCCc2ccccn2)cc1,inactive,
COc1cc(C(C)(C)C)c(O)c(C(C)(C)C)c1,inactive,
Clc1ccc2c(c1)C(N1CCNCC1)=Nc1ccccc1O2,inactive,
C=CC(C)(O)CCC=C(C)CCC=C(C)C (stereo not given),,100 µM (active)
O=[N+]([O-])c1cc(C(F)(F)F)ccc1Cl,,50.9 µM (active)
Cc1cc(C2(c3cc(C)c(O)cc3C)OS(=O)(=O)c3ccccc32)c(C)cc1O,inactive,
CCCCCCOC(=O)CCCCC,inactive,
CC(C)CCCCCCCOC(=O)c1ccc(C(=O)OCCCCCCCC(C)C)c(C(=O)OCCCCCCCC(C)C)c1,inactive,
O=CCCc1ccccc1,,38 µM (active)
O=C1NC(=O)c2ccccc21,inactive,
Cc1ccc(Nc2ccc(O)c3c2C(=O)c2ccccc2C3=O)cc1,,5.13 µM (active)
COc1cc(C=O)ccc1OC(=O)C(C)C,inactive,
CC1CCC(C(C)CS)CC1S (stereo not given),,33.4 µM (active)
CC1(C)C(=O)N(Br)C(=O)N1Cl,,100 µM (active)

Structure (SMILES),outcome,AC50
NNc1nc(-c2ccc(N)cc2)cs1,inactive,
Nc1ccc(F)c([N+](=O)[O-])c1,inactive,
COc1cc2ncnc(Nc3cccc(Cl)c3)c2cc1OC,inactive,
Cc1ccccc1C=O,inactive,
COc1ccc(O)cc1,inactive,
Cc1ccc(C(C)C)cc1O,inactive,
C[C@H]1C[C@H]2[C@@H]3CCC4=CC(=O)C=C[C@]4(C)[C@@]3(F)[C@@H](O)C[C@]2(C)[C@@]1(O)C(=O)COP(=O)(O)O,,15.6 µM (active)
O=C[C@H](O)[C@H](O)[C@H](O)CO,inactive,
CCCCCCCCCOC(C)=O,inactive,
COc1ccc(OC)c(OC)c1,inactive,
O=C1c2ccccc2C(=O)N1SC1CCCCC1,,65.4 µM (active)
CC[C@]12CCCN3CCc4c(n(c5ccccc45)[C@@](O)(C(=O)OC)C1)[C@@H]32,inactive,
COC(=O)OC,inactive,
C=CC(=O)OCC(O)COc1ccccc1 (stereo not given),,26.2 µM (active)
CCCC(=O)c1cc(O)c(O)cc1O,inactive,
CCCCC[Si](OCC)(OCC)OCC,inactive,
O=C=NC1CCC(CC2CCC(N=C=O)CC2)CC1 (stereo not given),inactive,
CC(C)=CCC[C@H](C)CC=O,inactive,
C=CCOc1nc(OCC=C)nc(OCC=C)n1,inactive,
CC(C)(COC(=O)c1ccccc1)COC(=O)c1ccccc1,inactive,

# — PubChem BioAssay (EPA / NIEHS)
